Drawing on PubChem BioAssay (NCI), this text covers growth for nine compounds.

The panel holds about 83,000 compounds, 20% with a hit somewhere; the sample as a whole holds those more often.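 A percent growth of 40 corresponds to 60% growth inhibition; 0 means no net growth; -100 means all cells died. Active threshold: below 10.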 Unmarked numbers belong to inactive results. The source made the active and inactive calls.

Holding throughout (experiment): NCI-60 one-dose screen, 48 h (100 = growth as untreated, 0 = no growth, -100 = all killed)
What all share (conditions): 10 µM unless noted

The test system of assay [1] is SR leukemia.
For assay [2], the system named is RPMI-8226 leukemia.
In assay [3] the test system is OVCAR-8 ovarian.
The test system of assay [4] is OVCAR-5 ovarian.
The subject of assay [5] is OVCAR-4 ovarian.
The test system of assay [6] is SK-OV-3 ovarian.
In assay [7] the test system is IGROV1 ovarian.
The test system of assay [8] is OVCAR-3 ovarian.
Assay [9] relates to HS 578T breast.
Assay [10] has as its system NCI/ADR-RES ovarian.
The test system of assay [11] is T-47D breast.
The test system of assay [12] is BT-549 breast.
The test system of assay [13] is MDA-MB-435 melanoma.
In assay [14] the test system is SW-620 colon.
Assay [15] relates to MCF7 breast.
Assay [16] has as its system HCT-116 colon.
In assay [17] the test system is HCC-2998 colon.
The test system of assay [18] is KM12 colon.

Turning to `O=S(=O)(N=C1C(Cl)=C(Cl)C(=NS(=O)(=O)c2ccccc2)C(Cl)=C1Cl)c1ccccc1`, the growth is 46.4% in [1]; 79.4% in assay [2]; 69% in assay [3]; 73.8% in assay [4]; 91.9% in assay [5]; 102% in assay [6]. The growth in assay [7] was 57.7%; in assay [8], 130%; in [9] it was 93.2%; in assay [10], 65.3%; in assay [11] it was 88.9%; in assay [12] it was 86.6%. For the same compound, the growth in [13] was 101%; in assay [14], 39.7%; in assay [15], 53.8%; in assay [16], 25.4%; in assay [17], 122%; in assay [18], 96.2%.

Take `CCCCn1c(NC(C)=O)c(S(=O)(=O)c2ccccc2)c2nc3ccccc3nc21`: the growth in assay [1] is 86.9%; in assay [2], 107%; in [3] it was 98.9%; in assay [4], 93.2%; in [5] it was 100%; in assay [6], 98.5%. Besides, the growth in assay [7] is 76.3%; in assay [8], 95.7%; in assay [9] it was 95.9%; in assay [10], 97.7%; in assay [11], 79.9%; in assay [12], 103%. Also, the growth was 106% in [13]; 109% in [14]; 98.4% in assay [15]; 127% in [16]; 113% in [17]; 103% in assay [18].

With `Nc1cc(Br)cc2c1[nH]c(=O)c1ccccc12`, the growth in [1] was 90.7%; in assay [2] it was 96.1%; in [3] it was 86.2%; in [4], 92.3%; in assay [5], 84.2%; in assay [6], 105%. In addition, the growth was 114% in assay [7]; 94.4% in assay [8]; 91.6% in assay [9]; 91.7% in assay [10]; 79.6% in assay [11]; 86.9% in assay [12]. For the same compound, the growth in assay [13] was 113%; in [14], 94.7%; in [15], 53.2%; in assay [16], 96.8%; in [17] it was 104%; in [18], 104%.

Regarding `C/C(Cc1ccc(Cl)cc1)=C(\c1ccc(OCCN2CCCCCC2)cc1)c1ccc(OC(=O)c2ccccc2)cc1`, the growth in assay [1] was -14.3% (active); in assay [2], -24.6% (active); in assay [3] it was 34.5%; in [4] it was 68.7%; in assay [5] it was 36.6%; in assay [6] it was 86.9%. The growth in assay [7] is 24.4%; in [8], 59.1%; in [9], 56%; in assay [10], 47%; in assay [11], 46.3%; in [12], 56.2%. For the same compound, the growth in assay [13] is 47.6%; in [14], 37.3%; in [15] it was 9.46% (active); in assay [16] it was -64.8% (active); in assay [17], 23.8%; in assay [18], 32%.

Turning to `CN(C)CCn1c(=O)c2ccccc2n2nc3ccccc3c12`, the growth in assay [1] is 46.8%; in assay [2] it was 101%; in assay [3] it was 79.2%; in [4] it was 105%; in assay [5], 83.9%; in assay [6], 94.5%. Also, the growth is 74.9% in assay [7]; 99.2% in assay [8]; 97.8% in assay [9]; 76.7% in assay [10]; 99.8% in assay [11]; 103% in [12]. The growth in assay [13] was 100%; in assay [14], 64.2%; in [15], 72.6%; in assay [16] it was 71.1%; in [17], 99.8%; in assay [18] it was 95%.

Consider `Cc1cccc(NC(=O)Cn2cc(CN3CCN(c4ccnc5cc(Cl)ccc45)CC3)nn2)c1`, for which the growth in assay [1] is 78%; in [2], 63.7%; in assay [3] it was 92.7%; in assay [4], 96.8%; in assay [5], 78.1%; in assay [6] it was 76.6%. Besides, the growth in [7] was 89.1%; in [8] it was 91.1%; in [9], 85.1%; in assay [10], 91.3%; in assay [11], 83.8%; in assay [12] it was 86.2%. For the same compound, the growth in assay [13] was 93.4%; in [14], 90.1%; in [15], 88.2%; in assay [16], 95.3%; in assay [17] it was 102%; in assay [18] it was 81.6%.

On to `Cc1sc2nc(NCCN)[nH]c(=O)c2c1C`, for which the growth in assay [1] was 89.6%; in [2], 110%; in [3], 101%; in assay [4] it was 89.5%; in assay [5] it was 85.1%; in [6], 111%. The growth in assay [7] was 100%; in [8], 96.7%; in assay [9], 88.7%; in assay [10], 94.8%; in assay [11], 95%; in [12], 94.3%. The growth in assay [13] is 84.9%; in assay [14], 95.5%; in [15], 89.6%; in [16], 97.8%; in assay [17], 101%; in assay [18] it was 84.3%.

Regarding `COc1cc2c(cc1-c1c(C)noc1C)ncc1nc(CN3CCOCC3)n([C@H](C)COC(F)F)c12`, the growth in [1] is 33.7%; in assay [2] it was 10.1%; in assay [3] it was 46.1%; in [4] it was 68.2%; in assay [5], 35.9%; in assay [6], 7.42% (active). Moreover, the growth in [7] is 36.2%; in [8], 23.1%; in [9], 30%; in [10], 40.8%; in assay [11] it was 13%; in assay [12], 55.5%. In addition, the growth was 35.8% in assay [13]; 62.9% in assay [14]; 13.2% in assay [15]; 41.3% in assay [16]; 32% in assay [17]; 34.9% in assay [18].

As for `C=C(C)[C@@H]1CC[C@]2(CO)CC[C@]3(C)[C@H](CC[C@@H]4[C@@](C)(CCCN)[C@H](C(=C)C)CC[C@]43C)[C@@H]12`, the growth in assay [1] is -14% (active); in assay [2], -43.2% (active); in assay [3], -40.4% (active); in assay [4] it was -78.5% (active); in [5], -67.8% (active); in [6] it was -82.4% (active). The growth is -96.2% (active) in assay [7]; -61.7% (active) in assay [8]; -52.3% (active) in assay [9]; -80.4% (active) in [10]; -40.5% (active) in [11]; -92.8% (active) in [12]. Besides, the growth in assay [13] was -97% (active); in assay [14] it was -89.5% (active); in assay [15], -89.3% (active); in assay [16], -88.3% (active); in assay [17], -80.1% (active); in assay [18], -79.6% (active).
